Experimental data published in PubChem BioAssay AID588814 (The Scripps Research Institute Molecular Screening Center, 2011).
The campaign covered roughly 360,000 compounds. About 1,200 (0.33%) were called active.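 The calls were made as follows: active = activation above the run's mean compound activation plus 3 SD (cut at about 16% in these data); inactive = the rest.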 Many of the other results were omitted from the sample, so actives are more common in it than they were.

What follows are molecules tested against Muscarinic acetylcholine receptor M1 (Homo sapiens) (UniProt P11229) (assay: CHRM1 activation via calcium signal – Fluo-8 calcium fluorescence, CHO-K1 cells, HTS, primary screen (AID 588814;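 also: peak over basal fluorescence ratio within a 140 s kinetic read after compound addition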)). Conditions: CHO-K1 hM1, Fluo-8 calcium fluorescence, agonist mode; at 3 µM; stronger effect = higher value; 0% DMSO, 100% acetylcholine EC100.
Chain of Muscarinic acetylcholine receptor M1 (Homo sapiens) (P11229 whole entry, looked up): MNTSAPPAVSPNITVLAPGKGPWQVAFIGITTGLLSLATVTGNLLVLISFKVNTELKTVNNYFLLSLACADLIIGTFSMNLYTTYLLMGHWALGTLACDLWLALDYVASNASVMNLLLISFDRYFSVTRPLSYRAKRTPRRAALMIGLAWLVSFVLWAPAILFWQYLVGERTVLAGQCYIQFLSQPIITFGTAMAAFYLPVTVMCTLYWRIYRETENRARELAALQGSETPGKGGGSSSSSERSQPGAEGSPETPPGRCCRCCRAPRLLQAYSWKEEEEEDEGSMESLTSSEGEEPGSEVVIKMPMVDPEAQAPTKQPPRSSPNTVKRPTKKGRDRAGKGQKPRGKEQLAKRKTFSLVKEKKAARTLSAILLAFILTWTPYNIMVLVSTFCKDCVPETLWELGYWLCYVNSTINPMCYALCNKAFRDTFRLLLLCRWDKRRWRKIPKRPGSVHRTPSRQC

Row | SMILES | activation
1 | CC(=O)OCCC(C)C | -3.12% (inactive)
2 | O=C(COc1ccc(Cl)cc1)Nc1ccccc1CO | -3.25% (inactive)
3 | CCOc1ccc(NS(=O)(=O)c2ccc(C(=O)NCC(c3ccccc3OC)N3CCCC3)cc2)cc1 (configuration not stated) | 22.7% (active)
4 | CC(=O)Nc1cccc(C(=O)OCC(=O)c2ccc3c(c2)OCO3)c1 | 6.09% (inactive)
5 | O=C(Cn1ncc2c3ccccc3n(Cc3ccccc3)c2c1=O)NCc1ccccn1 | -0.49% (inactive)
6 | COc1ccc(C(CCNCc2ccccc2F)c2ccc(F)cc2)cc1 (configuration not stated) | -4.82% (inactive)
7 | CCc1nc2ccc(C(=O)Nc3cccc(OC)c3)cn2c1N(CCC(C)C)CCN(C)C | 29.4% (active)
8 | O=C(CC1SCCNC1=O)Nc1ccc(Cl)cc1 (configuration not stated) | -4.53% (inactive)
9 | O=C(/C=C/c1ccc(F)cc1)NC(=S)NNC(=O)c1cccnc1 | 1.15% (inactive)
10 | O=C(NC1CCCCC1)N1CCc2[nH]c3ccccc3c2C1 | 18.1% (active)
11 | CCOC(=O)N1CCN(C(=O)c2nn(-c3ccc(C)cc3)c(=O)c3c2c2ccccc2n3C)CC1 | -4.51% (inactive)
12 | CCOCc1nnc(NC(=O)CCC2CCCCC2)s1 | -1.9% (inactive)
13 | O=C(Nc1ccc2ccccc2c1)/C(=C\c1ccc2c(c1)OCO2)NC(=O)c1ccco1 | -10.2% (inactive)
14 | COC(=O)c1ccc(CN2CCCC(C(=O)Nc3cccc(-n4cnnn4)c3)C2)cc1 (configuration not stated) | 37.4% (active)
15 | Cc1ccc(-n2nc(C)c(/C=N/NC(=O)c3cccs3)c2Cl)cc1 | 16.7% (active)
16 | Cc1ccc(O)c(NC(=S)NC(=O)COc2ccc(Br)cc2)c1 | 33.4% (active)
17 | CCn1c(COc2c(C)cccc2C)nnc1SCc1nc2ccccc2c(=O)[nH]1 | -4.55% (inactive)
18 | COCCCNC(=O)C1CC(=O)N(c2ccc(C)cc2)C1 (configuration not stated) | -2.9% (inactive)
19 | CCc1ccc(NC(=O)N2CCc3ccccc3C2)cc1 | -5.56% (inactive)

Row | SMILES | activation
20 | CC1CCN(C(=O)CSc2nnc(-c3ccco3)n2N)CC1 | -4.05% (inactive)
21 | COc1ccc(N2C(=O)CCC(C(=O)Nc3ccccn3)C2c2ccc(OC)c(OC)c2)cc1 (configuration not stated) | 5.33% (inactive)
22 | O=C(Cc1ccc(Cl)cc1)NC(=S)Nc1ccccc1O | 52.4% (active)
23 | CC1=NCCN1S(=O)(=O)c1ccc(Br)c(C)c1 | -3.91% (inactive)
24 | O=S1(=O)C[C@@H](N2CCN(CCO)CC2)[C@H](COCc2ccccc2)N1 | 17.3% (active)
25 | CC(=O)C[C@@H](O)CC(=O)[C@H]1OC(=O)CCCCCCc2ccccc21 | 10.4% (inactive)
26 | O=C(c1ccc(CS(=O)(=O)c2ccccc2)o1)N1CCN(c2ccccc2)CC1 | -1.41% (inactive)
27 | CCc1nc2c(OCCC3CCCCC3)cccn2c1N(C)C(=O)c1ccco1 | -9.74% (inactive)
28 | Cc1ccccc1N/C(SCc1ccc(Cl)cc1)=C(/C#N)C(N)=O | -7.61% (inactive)
29 | O=C(CNc1cccc(S(=O)(=O)N2CCCCC2)c1)Nc1ccccc1F | 2.04% (inactive)
30 | Cn1cccc1C(=O)NNC(=O)COc1ccc(Br)cc1 | -2.51% (inactive)
31 | Cc1ccc(N2C(=O)C3C4C=CC(CC4)C3C2=O)cc1Cl (configuration not stated) | -1.43% (inactive)
32 | CC1(C(=O)NS(=O)(=O)c2cccc(F)c2)CCN1C(=O)Cc1ccc(Cl)cc1Cl (configuration not stated) | -1.39% (inactive)
33 | COc1ccc(C(=O)NC(=S)NNC(=O)c2c(-c3ccccc3)noc2C)cc1 | 44.6% (active)
34 | CCN1CCN(c2cc3nc(C)n(Cc4ccccc4)c(=O)c3cc2NC(=O)c2ccccc2F)CC1 | -9.45% (inactive)
35 | CN(CC(=O)NCCN1CCOCC1)S(=O)(=O)c1ccc(F)cc1 | -1.7% (inactive)
36 | CCOc1ccc(Cn2nnc(C(=O)NCc3ccccc3)c2N)cc1 | 41% (active)
37 | Cc1ccc2nc(/C(C#N)=C\c3ccc(OC(=O)c4cccs4)cc3)[nH]c2c1 | 21.8% (active)
38 | COCCNc1cc(-c2ccccc2)nc2cc(-c3cccc(F)c3)nn12 | -4.59% (inactive)

Row | SMILES | activation
39 | CCOC(=O)C(CC)/C(C)=N\NC(=O)c1cccc(C)c1 (configuration not stated) | -0.97% (inactive)
40 | O=C(CCNS(=O)(=O)c1ccc(Br)s1)NCc1ccccc1Cl | -1.35% (inactive)
41 | O=c1o[nH]c(-c2ccccc2)c1N=Nc1c(F)cccc1Cl | -2.19% (inactive)
42 | CC(NC(=O)Nc1ccccc1)c1ccccc1 (configuration not stated) | -4.05% (inactive)
43 | CC(C)CC(=O)NC(=S)NCc1ccccc1 | -7.45% (inactive)
44 | Cc1onc(-c2ccccc2)c1C(=O)NNC(=S)NC(=O)c1ccc(F)cc1 | 70.4% (active)
45 | CCOc1ccc(CCNC(=O)COC(=O)c2c(OC)cccc2OC)cc1OCC | 0.68% (inactive)
46 | COc1ccc(NC(=O)Cn2nnc(C(=O)NCCc3ccc(OC)c(OC)c3)c2N)cc1 | -1.8% (inactive)
47 | Cc1ccc(/C=C/C(=O)OCC(=O)NCc2ccc(Cl)cc2)o1 | -3.98% (inactive)
48 | O=S(=O)(Nc1ccc(Cl)cn1)c1cnc(Cl)c(Br)c1 | -0.28% (inactive)
49 | CN(C(=O)CN(CCO)CC(=O)N(C)C(C)(C)Cc1ccccc1)C(C)(C)Cc1ccccc1 | 27.2% (active)
50 | O=C1CCN(CCc2ccccc2)CCN1CCOc1ccccc1 | -5.27% (inactive)
51 | Cc1cc(SCC(=O)NCCN2C(=O)CSC2=O)nc2ccccc12 | -9.92% (inactive)
52 | N#CC1(NC(=O)COC(=O)CCN=C2NS(=O)(=O)c3ccccc32)CCCCC1 | -0.14% (inactive)
53 | CCN(CC)c1ccc(/C=N/NC(=O)CNC(=O)c2cccs2)cc1 | -4.5% (inactive)
54 | CN(C(=O)COC(=O)c1ccc(Br)o1)c1c(N)n(Cc2ccccc2)c(=O)[nH]c1=O | -3.72% (inactive)
55 | CCOc1ccccc1NC(=S)NC(=O)CCc1ccccc1 | -3.2% (inactive)
56 | Cc1ccc(Cn2c(C)c(C(=O)NCc3ccccc3C(F)(F)F)sc2=O)cc1 | -6.02% (inactive)
57 | Cc1ccc(S(=O)(=O)N(CC(=O)Nc2cccnc2)c2ccc(Br)cc2)cc1 | -0.74% (inactive)
